# TDP1 cell CPT = growth inhibition of DT40 Tdp1-/-;hTDP1 cells with camptothecin (screen for TDP1 inhibitors). Potency, µM (top dose mostly 46.2 µM), most hits filed as inhibitors. 12% of 420,000 active. chicken DT40 Tdp1-/-;hTDP1 cells + 20 nM CPT, ATP luminescence, 48 h; note: nearly all actives have a fitted effect of over 55% in size
#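 Cell growth measured by CellTiter-Glo luminescence after a minimum 48 h, 37 C compound exposure with 20 nM CPT in Tdp1-knockout DT40 cells stably expressing hTDP1, seeded 400/well; qHTS titration format.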
# HT1080NT lethal = kills 2HG-producing HT-1080-NT fibrosarcoma cells; HT-1080-NT fibrosarcoma viability, CellTiter-Glo ATP luminescence, 48 h; 1.6% of 360,000 active; Potency, µM (doses to about 46.1 µM), hits mostly cytotoxic;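 note: NT is the 2HG producing partner of a matched IDH1 knockdown line; nearly all actives have a fitted effect of over 55% in size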
#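 Luminescent CellTiter-Glo readout after 48 hours of compound exposure at 37 degrees C defined viability of HT-1080-NT cells. Activity was normalized to DMSO wells and cell-free media wells; concentration-response curves were fitted and assigned curve classes.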
# KB-3-1 tox = KB-3-1 parental cell cytotoxicity; KB-3-1 viability, CellTiter-Glo ATP luminescence, 72 h; Potency, µM (highest dose often 46.1 µM), usual class: cytotoxic; 1.4% of 400,000 active; AID 1347075; note: nearly all actives have a fitted effect of over 60% in size
#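 Here the drug-naive KB-3-1 line serves as comparator for MDR sub-line selectivity; cells received compound titrations, 72 h at 37 °C, then CellTiter-Glo readout.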
# TDP1 cell noCPT = qHTS for Inhibitors of human tyrosyl-DNA phosphodiesterase 1 (TDP1): qHTS in cells in absence of CPT; DT40 Tdp1-/- hTDP1 cells, no CPT, ATP luminescence, 48 h; Potency, µM (series often up to 46.2 µM), usual class: inhibitors; 15% of 420,000 active; AID 686978, 2013; note: nearly all actives have a fitted effect of over 55% in size
#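 Chicken DT40 Tdp1-/- cells stably complemented with human TDP1 were seeded at 400 cells/well with DMSO in place of 20 nM camptothecin. After compound pinning, cells grew at least 48 hr at 37 °C; viability read by CellTiter-Glo luminescence.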
# KB-V1 MDR tox = KB-V1 MDR subline cytotoxicity; KB-V1 MDR cells viability, CellTiter-Glo, 72 h; Potency, µM (highest dose often 46.1 µM), actives largely listed as cytotoxic; 3.4% of 400,000 active; AID 1347076; note: nearly all actives have a fitted effect of over 60% in size
#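 Cytotoxicity via CellTiter-Glo luminescence after 72 h compound exposure at 37 degrees C. Cells: drug-selected KB-V1 line, DMEM phenol-red free plus 10% FBS. Compounds tested at multiple concentrations; normalized data fitted to concentration-effect curves.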
# HT1080 IDH1KD tx = HT-1080 IDH1 knockdown cell toxicity (counter line); Potency, µM (top dose mostly 46.1 µM), actives largely listed as cytotoxic; AID 686971; 2% of 360,000 active; HT-1080 IDH1 knockdown viability, ATP luminescence, 48 h
#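 Cytotoxicity counter-line: IDH1KD HT-1080, 48 h, CellTiter-Glo. Curves classed by r2, magnitude and activity.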
# Hits are given with their value; 0 = inactive; ? = inconclusive; - = not tested or not shown; ! = not confirmed by another sample; [ ] = remark or other dose. A selection: hits, their analogues and other compounds. The true share with any hit is near 19%. Calls come from the whole dose curve; as a rule, active = well fitted curve in the direction sought with a large enough effect; inconclusive = small, poorly fitted or top-dose-only effect, or another doubt; inactive = no such curve, though single readings can be large; an effect the other way counts as inactive or inconclusive.
SMILES,TDP1 cell CPT,HT1080NT lethal,KB-3-1 tox,TDP1 cell noCPT,KB-V1 MDR tox,HT1080 IDH1KD tx
C[C@@H]1COC(=O)[C@@H](CC(=O)OC(C)(C)C)C/C=C\C[C@@H](CC(=O)NCCO)C(=O)N1,0,0,0,0,0,0
O=c1sc(/C=N/Nc2ccccc2)c(Cl)n1Cc1ccccc1,0,14.6µM,0,0,0,13µM
Nc1cc(=O)[nH]c(SCC(=O)Nc2cc(S(=O)(=O)N3CCCCCC3)ccc2Cl)n1,0,0,0,?,0,0
COc1cc(C(=O)Nc2nnc(S(=O)(=O)N3CCCCCC3)s2)cc(OC)c1OC,0,0,0,0,0,0
COc1ccc(C2=Cc3ccc(OC(C)=O)cc3OC2)cc1,?,0,0,?,?,0
Cc1ccc(S(=O)(=O)c2nc(S(=O)(=O)c3ccc(C)cc3)c(NCCCOC(C)C)s2)cc1,?,-,0,16µM,?,-
CCN(CC)c1ccc(/C=N/NC(=O)c2ccc([N+](=O)[O-])cc2)cc1,0,0,0,0,0,0
Cc1cc(C(=O)NNC(=O)Cc2ccc(Cl)c(Cl)c2)c(C)o1,0,0,0,0,0,0
Cc1cccc(NS(=O)(=O)c2ccc(C)c(C(=O)NCCCN3CCOCC3)c2)c1,0,0,0,0,0,0
CS(=O)(=O)Cc1nc2ccccc2oc1=O,6.5µM,0,0,6.5µM,0,0
COc1ccc(-c2cc3nc(C)cc(N4CCN(C(=O)c5ccco5)CC4)n3n2)cc1,20.6µM,0,0,11.6µM,0,0
COc1ccc(/C=C/c2nc3ccccc3n2Cc2ccccc2OC)cc1,7.31µM,16.4µM,?,8.2µM,?,16.4µM
COc1ccc(-c2oc3ccccc3c2C(=O)OCc2ccccc2OC)cc1,?,0,0,?,0,0
CC(C)CC(NC(=O)OCC1c2ccccc2-c2ccccc21)C(=O)O (stereo not given),0,-,-,0,-,-
CCc1nn2c(=O)cc(COC(=O)c3cccc(NC(=O)c4ccccc4C)c3)nc2s1,21µM,-,-,15µM,-,-
CCOC(=O)c1cccc(NC(=O)c2cccnc2)c1,?,0,0,?,0,0
CC1Cc2cc(S(=O)(=O)N3CCCCC3)ccc2N1C(=O)C1CCC1 (stereo not given),21µM,0,0,?,0,0
O=C(N1CCN(c2ncccn2)CC1)C12CC3CC(CC(C3)C1)C2,0,?,0,0,0,0
COc1ccc(CNC(=O)C(C)n2nc(C)c3c(C)n(-c4ccc(C)cc4)nc3c2=O)cc1 (stereo not given),18.4µM,0,?,?,?,0
Fc1ccccc1-c1ccc(/C=N/Nc2nc3ccccc3[nH]2)o1,?,?,?,?,?,25.9µM
Cc1cc(-c2c(C)[nH]n(-c3ccccc3)c2=O)n[nH]1,2.91µM,0,?,4.11µM,0,0
Cc1cccc(Nc2ncnc3onc(-c4cccc(Cl)c4)c23)c1C,20.6µM,0,0,18.4µM,?,0
CC(=O)Nc1ccc(Sc2ccccc2C(=O)Nc2ccc(F)cc2)cn1,?,0,0,18µM,?,0
Cc1cccc(Cn2c(Sc3nc(C)cs3)nc3c2c(=O)[nH]c(=O)n3C)c1,?,0,0,18µM,4.1µM,0
CCCN=C1N(CC)C[C@@H]2[C@@H]3C(=O)N(C)C(=O)[C@@H]3[C@](Cc3ccccc3)(C(=O)OC)N12,0,0,0,0,0,0
CCOc1ccc(-n2c(SCC(=O)N3CCc4ccccc43)nc3c([nH]c4ccccc43)c2=O)cc1,0,-,0,0,?,-
CCc1ccc(CNC(=O)c2cc(-c3ccc(Br)s3)nc3ccccc23)cc1,?,-,0,18.4µM,0,-
COc1cccc(CNC(=O)c2cc(-c3cccs3)nc3ccccc23)c1,0,-,0,0,0,-
COc1ccc(OC)c(NC(=O)C2CCCN2C(=O)C2CCC(C)CC2)c1 (stereo not given),?,0,0,13µM,0,0

# Source: PubChem BioAssay
